PubChem BioAssay AID1159580 (chemical genetic matrix, 2015)
Hit rate of the full screen: of about 5,500 compounds, about 2,000 (36%) were called active. Another 18% or so got no clear call; they are omitted. No stated cut-off is given here; in the data, active means normalized growth mostly below about 0.91 (no sharp cut-off); inconclusive means no clear call, values can overlap the other calls; inactive means mostly above about 0.92. The list shows a part of the results.

Assay: chemical genetic growth profiling, strain panel (AID 1159580);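 further: tested at 20 µM; growth read once vehicle control cultures reached saturation at 30 °C; 1 = growth at the plate median or of vehicle wells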
Details: growth OD

Measured: normalized growth

COc1ccc2c(c1)c(CC(=O)OCC(=O)O)c(C)n2C(=O)c1ccc(Cl)cc1
inactive: S. cerevisiae deletion strains, locus YJR075W, strain HOC1, stronger effect = lower value 1.03 | S. cerevisiae deletion strains, locus YKL009W, strain mrt4, stronger effect = lower value 0.951 | S. cerevisiae deletion strains, locus YKL068W, stronger effect = lower value 1.01 | S. cerevisiae deletion strains, locus YKL085W, strain MDH1 (second series), stronger effect = lower value 0.984 | S. cerevisiae deletion strains, locus YKL085W, strain MDH1, stronger effect = lower value 0.984 | S. cerevisiae deletion strains, locus YKL160W, strain elf1, stronger effect = lower value 0.99 | S. cerevisiae deletion strains, locus YKL190W, strain CNB1, stronger effect = lower value 1.01 | S. cerevisiae deletion strains, locus YKR001C, strain vps1, stronger effect = lower value 1.02 | S. cerevisiae deletion strains, locus YKR026C, strain gcn3, stronger effect = lower value 0.991 | S. cerevisiae deletion strains, locus YKR091W, strain srl3, stronger effect = lower value 1 | S. cerevisiae deletion strains, locus YLL001W, strain dnm1, stronger effect = lower value 0.958 | S. cerevisiae deletion strains, locus YLL026W, stronger effect = lower value 0.997 | S. cerevisiae deletion strains, locus YLL041C, strain sdh2, stronger effect = lower value 0.995 | S. cerevisiae deletion strains, locus YLR027C, strain aat2, stronger effect = lower value 0.971 | S. cerevisiae deletion strains, locus YLR039C, strain RIC1, stronger effect = lower value 1.03 | S. cerevisiae deletion strains, locus YLR058C, strain SHM2, stronger effect = lower value 1.02 | S. cerevisiae deletion strains, locus YLR102C, strain apc9, stronger effect = lower value 1.01 | S. cerevisiae deletion strains, locus YLR113W, strain HOG1, stronger effect = lower value 0.991 | S. cerevisiae deletion strains, locus YLR221C, strain rsa3, stronger effect = lower value 0.998 | S. cerevisiae deletion strains, locus YLR258W, strain gsy2, stronger effect = lower value 1 | S. cerevisiae deletion strains, locus YLR262C, strain YPT6 (second series), stronger effect = lower value 0.99 | S. cerevisiae deletion strains, locus YLR262C, strain YPT6, stronger effect = lower value 1.03 | S. cerevisiae deletion strains, locus YLR268W, strain sec22, stronger effect = lower value 1.06 | S. cerevisiae deletion strains, locus YLR320W, strain mms22, stronger effect = lower value 1.01 | S. cerevisiae deletion strains, locus YLR330W, strain CHS5, stronger effect = lower value 1.01 | S. cerevisiae deletion strains, locus YLR342W, strain FKS1 (second series), stronger effect = lower value 1.02 | S. cerevisiae deletion strains, locus YLR342W, strain FKS1, stronger effect = lower value 0.971 | S. cerevisiae deletion strains, locus YLR357W, strain rsc2, stronger effect = lower value 0.946 | S. cerevisiae deletion strains, locus YLR370C, strain arc18, stronger effect = lower value 0.983 | S. cerevisiae deletion strains, locus YLR371W, strain rom2, stronger effect = lower value 1.02 | S. cerevisiae deletion strains, locus YLR384C, strain iki3, stronger effect = lower value 0.982 | S. cerevisiae deletion strains, locus YLR418C, strain cdc73, stronger effect = lower value 1.03 | S. cerevisiae deletion strains, locus YML016C, strain PPZ1, stronger effect = lower value 1 | S. cerevisiae deletion strains, locus YML032C, strain rad52, stronger effect = lower value 1.02 | S. cerevisiae deletion strains, locus YML120C, strain ndi1, stronger effect = lower value 0.982 | S. cerevisiae deletion strains, locus YML124C, strain tub3, stronger effect = lower value 1.02 | S. cerevisiae deletion strains, locus YMR058W, strain fet3, stronger effect = lower value 0.995 | S. cerevisiae deletion strains, locus YMR078C, strain ctf18, stronger effect = lower value 1.01 | S. cerevisiae deletion strains, locus YMR125W, strain sto1, stronger effect = lower value 1 | S. cerevisiae deletion strains, locus YMR129W, stronger effect = lower value 1.01 | S. cerevisiae deletion strains, locus YMR205C, strain PFK2, stronger effect = lower value 0.976 | S. cerevisiae deletion strains, locus YMR223W, strain ubp8, stronger effect = lower value 1.02 | S. cerevisiae deletion strains, locus YMR231W, strain pep5, stronger effect = lower value 0.991 | S. cerevisiae deletion strains, locus YMR263W, strain SAP30, stronger effect = lower value 1.02 | S. cerevisiae deletion strains, locus YMR307W, strain GAS1, stronger effect = lower value 1.04 | S. cerevisiae deletion strains, locus YNL067W, strain RPL9B, stronger effect = lower value 1.03 | S. cerevisiae deletion strains, locus YNL071W, strain lat1, stronger effect = lower value 1.01 | S. cerevisiae deletion strains, locus YNL128W, strain TEP1, stronger effect = lower value 1.02 | S. cerevisiae deletion strains, locus YNL153C, strain GIM3, stronger effect = lower value 1.02 | S. cerevisiae deletion strains, locus YNL183C, strain NPR1, stronger effect = lower value 0.868 | S. cerevisiae deletion strains, locus YNL209W, strain ssb2, stronger effect = lower value 1.01 | S. cerevisiae deletion strains, locus YNL233W, strain BNI4, stronger effect = lower value 1.02 | S. cerevisiae deletion strains, locus YNL248C, strain rpa49, stronger effect = lower value 1.03 | S. cerevisiae deletion strains, locus YNL250W, strain rad50, stronger effect = lower value 1.02 | S. cerevisiae deletion strains, locus YNL271C, strain bni1, stronger effect = lower value 1.02 | S. cerevisiae deletion strains, locus YNL298W, strain CLA4, stronger effect = lower value 0.998 | S. cerevisiae deletion strains, locus YNL307C, strain MCK1, stronger effect = lower value 1.02 | S. cerevisiae deletion strains, locus YNL322C, strain KRE1 (second series), stronger effect = lower value 1.01 | S. cerevisiae deletion strains, locus YNL322C, strain KRE1, stronger effect = lower value 1.01 | S. cerevisiae deletion strains, locus YNR049C, strain mso1, stronger effect = lower value 0.995 | S. cerevisiae deletion strains, locus YNR052C, strain pop2, stronger effect = lower value 1 | S. cerevisiae deletion strains, locus YOL006C, strain TOP1, stronger effect = lower value 1.11 | S. cerevisiae deletion strains, locus YOL012C, strain htz1 0.843 | S. cerevisiae deletion strains, locus YOL147C, strain pex11, stronger effect = lower value 1.02 | S. cerevisiae deletion strains, locus YOR001W, strain rrp6, stronger effect = lower value 0.969 | S. cerevisiae deletion strains, locus YOR061W, strain CKA2, stronger effect = lower value 1.01 | S. cerevisiae deletion strains, locus YOR069W, strain VPS5, stronger effect = lower value 1.01 | S. cerevisiae deletion strains, locus YOR070C, strain gyp1, stronger effect = lower value 1.01 | S. cerevisiae deletion strains, locus YOR080W, strain dia2, stronger effect = lower value 0.976 | S. cerevisiae deletion strains, locus YOR083W, strain WHI5, stronger effect = lower value 0.951 | S. cerevisiae deletion strains, locus YOR106W, strain vam3, stronger effect = lower value 0.975 | S. cerevisiae deletion strains, locus YOR136W, strain idh2, stronger effect = lower value 1.02 | S. cerevisiae deletion strains, locus YOR144C, strain elg1, stronger effect = lower value 1.02 | S. cerevisiae deletion strains, locus YOR184W, strain ser1, stronger effect = lower value 1.02 | S. cerevisiae deletion strains, locus YOR231W, strain MKK1, stronger effect = lower value 0.97 | S. cerevisiae deletion strains, locus YOR265W, strain rbl2, stronger effect = lower value 1 | S. cerevisiae deletion strains, locus YOR270C, strain vph1, stronger effect = lower value 1 | S. cerevisiae deletion strains, locus YOR290C, strain snf2, stronger effect = lower value 1.02 | S. cerevisiae deletion strains, locus YOR316C, strain cot1, stronger effect = lower value 1.02 | S. cerevisiae deletion strains, locus YPL051W, strain arl3, stronger effect = lower value 0.998 | S. cerevisiae deletion strains, locus YPL055C, strain LGE1, stronger effect = lower value 1.02 | S. cerevisiae deletion strains, locus YPL078C, strain atp4, stronger effect = lower value 0.986 | S. cerevisiae deletion strains, locus YPL106C, strain sse1, stronger effect = lower value 1.02 | S. cerevisiae deletion strains, locus YPL240C, strain hsp82, stronger effect = lower value 0.982 | S. cerevisiae deletion strains, locus YPL241C, strain CIN2, stronger effect = lower value 1 | S. cerevisiae deletion strains, locus YPL256C, strain CLN2, stronger effect = lower value 0.963 | S. cerevisiae deletion strains, locus YPR119W, strain clb2, stronger effect = lower value 1.01 | S. cerevisiae deletion strains, locus YPR141C, strain kar3, stronger effect = lower value 1.02 | S. cerevisiae deletion strains, locus YPR163C, strain tif3, stronger effect = lower value 1.02 | S. cerevisiae deletion strains, locus YPR167C, strain met16, stronger effect = lower value 1.01 | S. cerevisiae deletion strains, strain wtn01, stronger effect = lower value 1.02 | S. cerevisiae strains, strain wild type, stronger effect = lower value 1.01
